Records with an inconclusive call do not appear. Unmarked numbers belong to inactive results. The source made the active and inactive calls. Calls come from the whole dose curve; as a rule, active = well fitted inhibition curve with a large enough effect; inconclusive = small, poorly fitted or top-dose-only effect; inactive = flat fitted curve, though single readings scatter.
Tested on: HEK293
Experiment: Cytotoxic Profiling of Annotated Libraries Using Quantitative High-Throughput Screening (AID 1296008); note: nearly all actives have a fitted effect of over 60% in size
Conditions: Five cell lines viability, CellTiter-Glo ATP luminescence, 48-72 h; max response: hits give low values
In short: (§1)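 Compounds were pin-transferred onto cells and incubated 48 or 72 hr at 37 degree Celsius, 95% humidity. CellTiter-Glo was added, plates sat 10 min at room temperature, then ATP-coupled luminescence was imaged as the viability read-out.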
% is set by controls: 0 for no effect and ±100 for the full control effect; potency is the fitted concentration of half-maximal effect.

SMILES	max response [%]	Potency
COc1ccc(-c2ccc(-c3cn(C(=O)N4CCCCC4c4ccccc4)nn3)cc2)cc1 (stereo not drawn)	1.03	–
O=C1NC(Cc2c[nH]c3ccccc23)C(=O)NC1Cc1cnc[nH]1 (stereo not drawn)	-5.57	–
C[C@@H]1CC[C@]2(C(=O)O[C@@H]3O[C@H](CO)[C@@H](O)[C@H](O)[C@H]3O)CC[C@]3(C)C(=CCC4[C@@]5(C)C[C@@H](O)[C@H](O)[C@](C)(C(=O)O)C5CC[C@]43C)[C@@H]2[C@]1(C)O (stereo partly drawn)	2.11	–
COC(=O)CCC(=O)OC[C@]1(C)CCC[C@@]2(C)C3CC[C@]4(C)C=CC3(CCC12)C4 (stereo partly drawn)	-2.92	–
C[C@H]1CC[C@@H]2N(C1)C[C@@H]1[C@H]([C@@H](O)[C@H](O)[C@]3(O)[C@H]1C[C@@]14OC5(O)[C@@H](C[C@@H](O)[C@@H]31)[C@]4(C)CC[C@@H]5O)[C@]2(C)O	-8.96	–
CC(=O)CC1CCC(C(C)C(=O)OCC(O)CO)O1 (stereo not drawn)	-3.6	–
C[C@@H]1C[C@@H]2O[C@H]2/C=C\C=C\C(=O)Cc2c(Cl)c(O)cc(O)c2C(=O)O1	–	0.286 µM (active)
Cc1nc(NC(=O)N2CCCC2C(N)=O)sc1-c1csc(C(C)(C)C)n1 (stereo not drawn)	-25.9	–
CC1(C)CC[C@]2(C(=O)O[C@@H]3O[C@H](CO)[C@@H](O)[C@H](O)[C@H]3O)CC[C@]3(C)C(=CCC4[C@@]5(C)CC[C@H](O[C@@H]6O[C@H](C(=O)O)[C@@H](O)[C@H](O)[C@H]6O)C(C)(C)C5CC[C@]43C)C2C1 (stereo partly drawn)	-5.49	–

Tested on: HaCat
Experiment: as above
Conditions: Five cell lines viability, CellTiter-Glo ATP luminescence, 48-72 h; max response: hits give low values
In short: as §1

SMILES	max response [%]	Potency	outcome
C=C1CC[C@H]2[C@@](C)(CCC(O)[C@@]2(C)CO)[C@@H]1CCC1=CCOC1=O (stereo partly drawn)	-3.43	–	–
CC1CCCCN1S(=O)(=O)c1ccc(N2CCCC2=O)cc1 (stereo not drawn)	-10.9	–	–
CC(C)c1ccc2c(c1)C(=O)CC1[C@@](C)(C(=O)O)CCC[C@]21C (stereo partly drawn)	-7.44	–	–
C/C(=C\CCC1(C)C2CCC(C2)C1(C)O)C(=O)O (stereo not drawn)	0.481	–	–
COC(C(=O)N1Cc2[nH]nc(NC(=O)c3ccc(N4CCN(C)CC4)cc3)c2C1)c1ccccc1 (stereo not drawn)	–	5.8 µM (active)	–
COC(=O)C[C@H]1C(C)(C)[C@H](OC(C)=O)C2CC3=C4CC(=O)O[C@@H](c5ccoc5)[C@]4(C)CCC3[C@@]1(C)C2=O (stereo partly drawn)	1.4	–	–
CC(=O)O[C@@H]1[C@@H](O)[C@H](C)O[C@@H](O[C@H]2[C@@H]3C=CO[C@@H](O[C@@H]4O[C@H](CO)[C@@H](O)[C@H](O)[C@H]4O)[C@@H]3[C@@]3(CO)O[C@@H]23)[C@@H]1OC(=O)/C=C/c1ccccc1	-6.78	–	–
CC(C)C(=O)OC[C@H]1O[C@H](O[C@H]2O[C@H](CO)[C@@H](O)[C@H](O)[C@H]2O)[C@H](O)[C@@H](O)[C@@H]1O	0.512	–	–
C[C@@H]1C(=O)OC[C@H]2C(C(=O)O)=C[C@@H]3CC(C)(C)C[C@]312	3.35	–	–
CC1COC2(OC3CC4C5CC(O[C@@H]6O[C@H](C)[C@@H](O[C@@H]7O[C@@H](C)[C@H](O)[C@@H](O)[C@H]7O)[C@H](O)[C@H]6O)C6CC(O)CCC6(C)C5CCC4(C)C3C2C)C(O)C1 (stereo partly drawn)	-23.5	–	–
N#Cc1cc(F)cc(-c2nc(-c3ccccn3)no2)c1	–	–	inactive
CC/C=C/CC1=C(CCCCC(CCC(=O)O)OC(C)=O)CCC1=O (stereo not drawn)	-33.4	–	–
Cc1cc2c(c(=O)[nH]1)OC(C(O)CC(C)C)O2 (stereo not drawn)	-1.41	–	–
CC(C)(O)C1CCC(C)(C2CCC3(C)C4CCC5C(C)(C(=O)OC6OC(CO)C(O)C(O)C6O)C(O)CC(O)C56CC46CCC23C)O1 (stereo not drawn)	–	–	inactive
C/C=C(\C)C(=O)O[C@H]1[C@@H](O[C@]2(COC(=O)CC(C)C)O[C@H](COC(=O)C(C)CC)[C@@H](OC(C)=O)[C@@H]2O)O[C@H](COC(C)=O)[C@@H](O)[C@@H]1O (stereo partly drawn)	1.55	–	–
C=C[C@H]1[C@H](O[C@@H]2O[C@H](CO)[C@@H](O)[C@H](O)[C@H]2O)OC=C(C(=O)OC)[C@H]1CC(=O)O	-3.58	–	–
C/C=C1\[C@H](O[C@@H]2O[C@H](CO)[C@@H](O)[C@H](O)[C@H]2O)OC=C(C(=O)OC)[C@H]1CC(=O)OC[C@H]1O[C@@H](OCCc2ccc(O)cc2)[C@H](O)[C@@H](O)[C@@H]1O	-4.08	–	–
C=CC1(C)C=C2C(=O)OC(=O)C3=C(CCCC3(C)C)C2(O)CC1 (stereo not drawn)	1.65	–	–
COc1ccc(N(C)c2nc(C)nc3ccccc23)cc1	–	–	inactive
Cc1cn(C2C=CC(CO)O2)c(=O)[nH]c1=O (stereo not drawn)	-43.4	–	–

SMILES	max response [%]	Potency	outcome
CC1(C)CC[C@]2(C(=O)O[C@@H]3O[C@H](CO)[C@@H](O)[C@H](O)[C@H]3O)CC[C@]3(C)C(=CCC4[C@@]5(C)C[C@@H](O)[C@H](O)[C@@](C)(CO)C5CC[C@]43C)C2[C@@H]1O (stereo partly drawn)	-9.78	–	–
C/C(=C\C=C\C(C)C1CCC2(C)C3CCC4C(C)(C)C(=O)CCC45CC35CCC12C)C(=O)O (stereo not drawn)	-16.2	–	–
C=C1CC2C(C)(CCC(=O)O)C(C(C)(C)O)CCC2(C)C2C(=O)OC(C)(C(=O)OC)C(=O)C12C (stereo not drawn)	4.3	–	–
O=C(O)c1cccc(S(=O)(=O)N2CCc3ccccc3C2)c1	-24.7	–	–
Cc1cccc(-c2[nH]c(Cc3cccc(C(N)=O)c3)nc2-c2ccc3nccnc3c2)n1	–	–	inactive
CCOC(=O)c1cc(C#N)c(N2CCC(C(=O)NS(=O)(=O)Cc3ccccc3)CC2)nc1C	2.62	–	–
CC1=CC(=O)CC2C1(O)CCC(C)C21CC(c2ccoc2)OC1=O (stereo not drawn)	-50.8	–	–
CC1CCC2(C=O)C(CO)=CCCC2C1(C)CC(=O)O (stereo not drawn)	-1.16	–	–
CCOc1ccc(NC(=S)N2CCC(C(O)(c3ccccc3)c3ccccc3)CC2)cc1	1.92	–	–
COc1ccc(/C=C/C(=O)O[C@@H]2[C@@H](O)[C@@H](O)[C@H](O[C@@H]3C=C(CO)[C@H]4[C@H](O[C@@H]5O[C@H](CO)[C@@H](O)[C@H](O)[C@H]5O)OC=C[C@H]43)O[C@H]2C)cc1O	-15	–	–
COc1ccc(-c2ccc(-c3cn(C(=O)N4CCCCC4c4ccccc4)nn3)cc2)cc1 (stereo not drawn)	-8.43	–	–
O=C1NC(Cc2c[nH]c3ccccc23)C(=O)NC1Cc1cnc[nH]1 (stereo not drawn)	–	–	inactive
C[C@@H]1CC[C@]2(C(=O)O[C@@H]3O[C@H](CO)[C@@H](O)[C@H](O)[C@H]3O)CC[C@]3(C)C(=CCC4[C@@]5(C)C[C@@H](O)[C@H](O)[C@](C)(C(=O)O)C5CC[C@]43C)[C@@H]2[C@]1(C)O (stereo partly drawn)	–	–	inactive
COC(=O)CCC(=O)OC[C@]1(C)CCC[C@@]2(C)C3CC[C@]4(C)C=CC3(CCC12)C4 (stereo partly drawn)	1.33	–	–
C[C@H]1CC[C@@H]2N(C1)C[C@@H]1[C@H]([C@@H](O)[C@H](O)[C@]3(O)[C@H]1C[C@@]14OC5(O)[C@@H](C[C@@H](O)[C@@H]31)[C@]4(C)CC[C@@H]5O)[C@]2(C)O	-17.6	–	–
CC(=O)CC1CCC(C(C)C(=O)OCC(O)CO)O1 (stereo not drawn)	-2.79	–	–
C[C@@H]1C[C@@H]2O[C@H]2/C=C\C=C\C(=O)Cc2c(Cl)c(O)cc(O)c2C(=O)O1	–	3.6 µM (active)	–
Cc1nc(NC(=O)N2CCCC2C(N)=O)sc1-c1csc(C(C)(C)C)n1 (stereo not drawn)	–	5.17 µM (active)	–
CC1(C)CC[C@]2(C(=O)O[C@@H]3O[C@H](CO)[C@@H](O)[C@H](O)[C@H]3O)CC[C@]3(C)C(=CCC4[C@@]5(C)CC[C@H](O[C@@H]6O[C@H](C(=O)O)[C@@H](O)[C@H](O)[C@H]6O)C(C)(C)C5CC[C@]43C)C2C1 (stereo partly drawn)	–	–	inactive

Source: PubChem BioAssay (NCATS)
